Compounds with a hit are over-represented: about 3.4% of the library has one in this group of screens.
ADAM17 inh – inhibitors of human ADAM17; P78536; recombinant ADAM17, EDANS/DABCYL FRET peptide cleavage; inhibition, % at 6.95 µM; 0.83% of 370,000 active; AID 720648;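 active = inhibition above the mean of compounds lying between control limits plus 3 SD, set per campaign, cut at about 8.5% in these data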
CendR NRP1 mod – alters CendR peptide binding to human NRP-1; FAM-RPARPAR peptide binding to NRP-1, fluorescence polarization; inhibition, % at 25 µM; 0.85% of 360,000 active;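 active = inhibition or corrected inhibition above about 18%, plus a signal ratio from 0.5 to 1.5, limit read from the data, passing the limit was not always enough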
ADAM10 inh – inhibits human ADAM10. 0.62% of 370,000 active. O14672. inhibition, % at 7 µM. recombinant ADAM10, EDANS/DABCYL FRET peptide cleavage, 3 h;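 active = inhibition above a per-campaign cutoff equal to the mean of compounds falling between control-based bounds plus 3 SD, cut at about 20% in these data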
sPLA2-III inh – Inhibits HGIII-sPLA2 liposome hydrolysis, primary screen | 0.56% of 370,000 active | Q9NZ20 | inhibition, % at 12.2 µM | QFRET BODIPY PC-A2 liposome hydrolysis, fluorescence | AID 743126;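 active = inhibition above mean plus 3 SD of compounds lying within the high and low control bounds, cut at about 19% in these data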
Target sequence (Q9NZ20 whole entry, looked up): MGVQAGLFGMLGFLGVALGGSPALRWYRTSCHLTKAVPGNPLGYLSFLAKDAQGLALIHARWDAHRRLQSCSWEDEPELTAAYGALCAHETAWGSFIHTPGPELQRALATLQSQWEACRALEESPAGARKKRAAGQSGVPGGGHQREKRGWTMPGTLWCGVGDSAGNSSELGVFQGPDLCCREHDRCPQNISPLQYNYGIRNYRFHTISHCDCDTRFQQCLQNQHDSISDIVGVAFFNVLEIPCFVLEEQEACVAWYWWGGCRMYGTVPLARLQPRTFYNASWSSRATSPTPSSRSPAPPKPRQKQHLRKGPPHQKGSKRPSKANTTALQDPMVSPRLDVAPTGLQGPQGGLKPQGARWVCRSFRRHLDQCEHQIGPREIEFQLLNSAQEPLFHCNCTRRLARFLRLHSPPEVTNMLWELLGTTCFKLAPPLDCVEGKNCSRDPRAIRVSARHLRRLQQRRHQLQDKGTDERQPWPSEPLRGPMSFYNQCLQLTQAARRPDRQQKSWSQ
KLK7 zymogen act – activators of human kallikrein-7 zymogen | P49862 | purified proKLK7, EDANS-DABCYL substrate fluorescence; 100% is mature enzyme control, 0% vehicle | activation, % at 7 µM | 0.9% of 370,000 active | AID 652039;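 active = activation above the mean of all tested compounds plus 3 SD, computed per campaign excluding outliers beyond control limits, cut at about 13% in these data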
ADAM10 ctr – inhibits human ADAM10 in ADAM17 exosite counter-screen | recombinant ADAM10, EDANS/DABCYL FRET peptide cleavage, 3 h | 47% of 2,900 active | shares compounds with ADAM17 inh | inhibition, % at 6.95 µM;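 active = mean inhibition over the triplicate runs exceeds the activity threshold set in the earlier primary screen, cut at about 20% in these data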
ADAM17 confirm – confirmation of inhibitors of human ADAM17. inhibition, % at 6.95 µM. 65% of 2,900 active. shares compounds with ADAM17 inh. recombinant ADAM17, EDANS/DABCYL QFRET peptide cleavage;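 active = mean inhibition across replicates above the hit cutoff set in the primary screen, cut at about 8.5% in these data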
Large screens that a line does not name were inactive (follow-up assays come after a bar, where shown); ! = a repeat was not active.

CCCn1nc2cc(C(=O)NCc3ccc4c(c3)OCO4)ccc2c1OCC	none
O=C(COn1nnc2ccc(S(=O)(=O)N3CCOCC3)cc21)NCCc1ccccc1	ADAM17 inh 13 | ADAM10 ctr inactive | ADAM17 confirm inactive
CN(c1ccc(OCC(=O)OCC(=O)c2c(N)n(C)c(=O)n(C)c2=O)cc1)S(=O)(=O)c1ccc2ccccc2c1	ADAM17 inh 9.3 | ADAM10 ctr 23 | ADAM17 confirm 10
COc1ccc(C2CC(=O)c3c(O)cc(O)cc3O2)c(CC=C(C)C)c1OC (centres undefined)	ADAM17 inh 14 | ADAM10 ctr 25 | ADAM17 confirm 14
Cc1nn(CCC(=O)NNC(=O)Nc2ccccc2)c(C)c1[N+](=O)[O-]	none (no result: CendR NRP1 mod)
O=C(NCC(c1ccc(F)cc1)N1CCOCC1)c1ccc(Br)o1 (centres undefined)	ADAM17 inh 11 | ADAM10 ctr inactive | ADAM17 confirm 11
CCCCOC(=O)C1=C(C)Nc2nnnn2C1c1ccccc1Cl (centres undefined)	ADAM17 inh 9.6 | ADAM10 ctr inactive | ADAM17 confirm inactive
COc1ccc(NC(=O)CN(C)C(=O)/C=C/c2cn(-c3ccccc3)nc2-c2ccc(C)cc2)cc1	ADAM17 inh 13 | ADAM10 ctr inactive | ADAM17 confirm 10
COC(=O)[C@]12C[C@H](CC(=O)N3CCCCC3)C(=O)N(Cc3ccco3)C1=C[C@H](C(C)(C)C)O[C@@H]2C	none (no result: CendR NRP1 mod)
C=C(C)COc1ccc(-c2[nH]ncc2Oc2ccccc2OC)c(O)c1	none
CCc1noc(C)c1C(=O)OC(C)C(=O)Nc1ccc2c(c1)OCO2 (centres undefined)	ADAM17 inh 8.8 | ADAM10 ctr inactive | ADAM17 confirm 13
Cc1ccc(S(=O)(=O)N2CCN(C(=O)COC(=O)Cc3ccc(F)cc3)CC2)c(C)c1	none
CCSc1ccc([C@@H]2[C@H]3C(=O)N(C)C(=O)[C@H]3[C@]3(C(=O)OC)CCCCN23)cc1OC	ADAM17 inh 11 | ADAM10 ctr 26 | ADAM17 confirm 13
Cc1ccccc1S(=O)(=O)N1[C@@H](c2ccc(Br)cc2)C(C(=O)O)=CC[C@H]1c1ccc(Cl)cc1	ADAM17 inh 9.3 | ADAM10 ctr inactive | ADAM17 confirm 8.7
CCOc1ccc(CN(C)Cc2cc(=O)oc3c(C)c(C)ccc23)cc1OC	ADAM17 inh 9.4 | ADAM10 ctr inactive | ADAM17 confirm inactive
O=C(Nc1nc(-c2ccccc2)cs1)C1COc2ccccc2O1 (centres undefined)	ADAM17 inh 14 | ADAM10 ctr 44 | ADAM17 confirm 14
Cc1ccc(NC(=O)c2ccccc2OCC(=O)Nc2ccccc2F)cc1S(=O)(=O)N(C)C	ADAM17 inh 11 | ADAM10 ctr 42 | ADAM17 confirm 25
CCCCNC(=O)NS(=O)(=O)c1ccc(NC(=O)CSc2ncnc3scc(-c4ccc(C)cc4)c23)cc1	none (no result: CendR NRP1 mod)
CC(C)N(C(=O)[C@H]1CC(CC(=O)NCc2ccco2)C(=O)N2CCc3c([nH]c4ccccc34)[C@]12C)C(C)C (some centres undefined)	none
COc1ccc(OC)c(CNS(=O)(=O)c2ccccc2Br)c1	none (no result: CendR NRP1 mod)
N=c1c(C(=O)NCc2ccccc2)cc2c(=O)n3ccccc3nc2n1Cc1ccco1	none
CCOc1ccc(-n2c(SCC(=O)Nc3cccc4ccccc34)nnc2-c2ccccc2)cc1	none (no result: CendR NRP1 mod)
Cc1ccc(-c2nnn(CCC(=O)N3CCCCC3C)n2)cc1 (centres undefined)	ADAM17 inh 9.5 | ADAM10 ctr inactive | ADAM17 confirm inactive
O=C(CCc1nc(-c2ccccc2)no1)NC1CCCCC1	ADAM17 inh 9.0 | ADAM10 ctr inactive | ADAM17 confirm inactive
Cc1ccc(S(=O)(=O)N2[C@@H](c3cccc(Cl)c3)C(C(=O)O)=CC[C@H]2c2ccc(C(C)C)cc2)cc1	ADAM17 inh 9.0 | ADAM10 ctr 26 | ADAM17 confirm 14
COC(=O)C[C@H]1CC[C@@H]2[C@H](COc3ccc(NS(C)(=O)=O)cc3C(=O)N2C)O1	none (no result: CendR NRP1 mod)
CCCc1c(-c2ccc(F)cc2F)ncn1Cc1cccc(-c2ccccc2)c1	ADAM17 inh 16 | ADAM10 ctr inactive | ADAM17 confirm inactive
COc1cccc2cc(/C(=N/O)c3ccc(Br)cc3)oc12	ADAM17 inh 12 | ADAM10 ctr inactive | ADAM17 confirm 11
Cc1c(C(=O)N(Cc2ccc(N(C)C)cc2)CC2CCCO2)oc2ccccc12 (centres undefined)	ADAM17 inh 10.0 | ADAM10 ctr inactive | ADAM17 confirm inactive
Cc1ccc(Cn2ccc(=O)c(OCc3c(Cl)cccc3Cl)c2C)cc1	ADAM17 inh 11 | ADAM10 ctr inactive | ADAM17 confirm 10
CCC/C(O)=C1\C(=O)CCCC1=NCCc1ccc(OCC)c(OCC)c1	none
CC(C)c1[nH]nc2c1C(c1ccc(OC(=O)c3ccco3)cc1)C(C#N)=C(N)O2 (centres undefined)	none
CC(C)c1ccc(S(=O)(=O)N2CCN(C(=S)NCc3ccco3)CC2)cc1	ADAM17 inh 9.5 | ADAM10 ctr 28 | ADAM17 confirm 17
CCN(c1ccccc1)S(=O)(=O)c1c[nH]c2ccc([N+](=O)[O-])cc12	ADAM17 inh 9.3 | ADAM10 ctr 32 | ADAM17 confirm 16
CC(=O)C1=CCC(c2ccc(Cl)cc2)N(S(=O)(=O)c2ccc(C)cc2)C1 (centres undefined)	ADAM17 inh 12! | ADAM10 ctr inactive | ADAM17 confirm inactive
NC(=O)[C@@H]1CC2(CC(c3cccc(NC(=O)COc4ccc(Cl)cc4)c3)=NO2)CN1C(=O)c1ccccc1 (some centres undefined)	none
CCCCNC(=O)C[C@H]1C[C@@]2(C(=O)OC)C(=C[C@H](COCc3ccccc3)O[C@@H]2C)N(CCC2=CCCCC2)C1=O	none (no result: CendR NRP1 mod)
C=CCn1c(N(C)C)nc2c1c(=O)[nH]c(=O)n2C	ADAM17 inh 9.8 | ADAM10 ctr inactive | ADAM17 confirm inactive
OCCN(CCO)c1ccc2ccccc2c1	none
CCOC(=O)[C@H]1[C@H]2COc3cc(OC)ccc3[C@@H]2N2C(=O)c3cc(C)ccc3NC(=O)[C@@]12C	none
CCN(CC)C(=O)CC[C@@H]1CC[C@]2(CCCN(Cc3ccc(Br)cc3)C2)O1	none (no result: CendR NRP1 mod)
FC(F)(F)c1cccc(Cn2ccc3ccc(-c4ccc5ccn(Cc6cccc(C(F)(F)F)c6)c5c4)cc32)c1	none (no result: CendR NRP1 mod)
Cc1oc2cc(OCC(=O)O)ccc2c(=O)c1Oc1ccccc1	none
N#CC1=C(N)NC(SCC(=O)c2ccc(Cl)cc2)=C(C#N)C12CCCC2	none
Cc1cccc(Nc2nc(N)c([N+](=O)[O-])c(N3CC(C)CC(C)C3)n2)c1 (centres undefined)	ADAM17 inh 9.4, ADAM10 inh 20 | ADAM10 ctr 31 | ADAM17 confirm 17
CC(C)(C)C1CCC(=O)C(C2(O)C(=O)Nc3ccccc32)C1 (centres undefined)	ADAM17 inh 12 | ADAM10 ctr inactive | ADAM17 confirm inactive
CCCCN1C(=O)/C(=C/C=C2\SCCN2C)SC1=S	ADAM17 inh 12 | ADAM10 ctr 25 | ADAM17 confirm 16
Cc1cc(C)n(CC2CC(=O)N(c3cc(Cl)cc(Cl)c3)C2=O)n1 (centres undefined)	none
